Each structure is given as a SMILES string. The whole screen tested about 350,000 compounds, of which about 6,000 (1.7%) were called active. Roughly 5% stayed inconclusive and do not appear here. Cut-off read from the data, not from the text of the source: active = CPE inhibition above about 20% (passing the limit was not always enough); inconclusive = no clear call, values can overlap the other calls; tested in BHK-21 cells. The list comes from a sample in which actives are over-represented; it also holds similar structures and randomly drawn compounds.

This assay in a line: protection of cells from dengue 2 killing – plate reader, single concentration, primary screen (AID 651640).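 Note: 0% = median of neutral control wells and 100% = median of positive control wells.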 The following applies: DENV2-infected cells, cytopathic effect rescue, at 9.99 µM, stronger effect = higher value.
For `Cc1ccccc1-c1ccc2c(c1)O[C@@H](CN(C)Cc1ccncc1)[C@@H](C)CN([C@H](C)CO)S2(=O)=O`, the CPE inhibition was 7.62% (inactive).
Consider `CN(C)CC(=O)N1[C@@H](CO)[C@H](c2ccccc2)C12CN(C(=O)c1cccc(F)c1)C2`, for which the CPE inhibition is 49.2% (active).
Take `COCCN1C(=O)N[C@@H](CCc2ccccc2)[C@H](C(C)=O)[C@H]1C`: the CPE inhibition was -5.61% (inactive).
As for `O=C(C1CCOCC1)N1CC(=O)N2[C@H](CO)[C@H](c3ccc(C#CC4CCCCC4)cc3)[C@H]2C1`, the CPE inhibition was -10.5% (inactive).
The figure for `C[C@@H]1CN([C@@H](C)CO)C(=O)c2cc(NC(=O)Cc3ccccc3)ccc2O[C@H]1CN(C)CC1CC1` is 31.5% (active).
On to `C[C@H](CO)N1C[C@H](C)[C@@H](CN(C)Cc2ccc3c(c2)OCO3)Oc2ccc(NC(=O)Nc3ccc(F)cc3)cc2C1=O`, for which the CPE inhibition was -6.58% (inactive).
The figure for `Cc1ccc(F)cc1S(=O)(=O)N[C@@H]1CCN(Cc2ccc(-c3ccccc3)cc2)C1` is -7.61% (inactive).
On to `CN1C(=O)c2cc(NC(=O)C3CCOCC3)ccc2OC[C@H]2O[C@@H](CC(=O)NCC3CCCCC3)CC[C@@H]21`, for which the CPE inhibition is 1.63% (inactive).
The figure for `CO[C@H]1CN(C)C(=O)c2ccc(NC(C)=O)cc2OC[C@H](C)N(CC2CC2)C[C@@H]1C` is -14.7% (inactive).
The figure for `Cc1ccccc1S(=O)(=O)N1[C@@H](C#N)[C@H](c2ccccc2)[C@@H]1CO` is 8.15% (inactive); for `CO[C@H]1CN(C)C(=O)c2cc(NC(=O)c3cnccn3)ccc2OC[C@@H](C)N(CC2CC2)C[C@@H]1C` it is 26.7% (active); for `CCOC(=O)[C@H]1[C@H]2COc3cc(OC)ccc3[C@@H]2N2C(=O)CN(Cc3ccc(Cl)cc3)C(=O)[C@@]12C` it is -5.6% (inactive).
The figure for `CCS(=O)(=O)N1CC2(CN(C(=O)c3ccc(F)cc3)[C@@H](CO)c3c2c2ccc(OC)cc2n3C)C1` is -7% (inactive); for `COc1ccc(OC)c(Cc2nnc(CCC(=O)NC3CCCC3)o2)c1` it is -7.33% (inactive); for `COC(=O)C1=C(C)N(Cc2cccc(C(F)(F)F)c2)C(=NCc2cccc(C(F)(F)F)c2)NC1c1ccccc1C(F)(F)F` (centres undefined) it is 19.7% (inactive).
Regarding `CCN(CC(=O)Nc1ccc(C)c(S(=O)(=O)N(C)C)c1)Cc1ccccc1`, the CPE inhibition was 7.9% (inactive).
The figure for `O=C(CN1CCC(NC(=O)Nc2ccccc2)CC1)Nc1cccc([N+](=O)[O-])c1` is -9.16% (inactive); for `Cc1cccc([C@H]2[C@@H]3C=CC[C@@H](C)[C@@H]3C(=O)N2Cc2ccccc2)c1` it is -1.21% (inactive).
The figure for `C[C@H]1CN([C@@H](C)CO)C(=O)Cc2cc(NC(=O)Nc3ccc(C(F)(F)F)cc3)ccc2O[C@H]1CN(C)Cc1ccc(C(=O)O)cc1` is 16.5% (inactive); for `C[C@@H]1CN([C@H](C)CO)C(=O)c2cccc(NC(=O)C3CCCCC3)c2O[C@@H]1CN(C)C(=O)NC1CCCCC1` it is 21.7% (active).
Consider `Clc1ccc(-c2csc(-c3ccncc3)n2)cc1`, for which the CPE inhibition was 2.38% (inactive).
Consider `O=C(C1CCCCC1)N1CC(=O)N2[C@H](CO)[C@H](c3ccc(Br)cc3)[C@H]2C1`, for which the CPE inhibition was -9.75% (inactive).
Turning to `C[C@@H]1CN([C@H](C)CO)C(=O)c2cccc(NS(=O)(=O)c3ccc(Cl)cc3)c2O[C@@H]1CN(C)C(=O)Nc1cccc2ccccc12`, the CPE inhibition was -5.49% (inactive).
The figure for `C[C@H](O)C#Cc1ccc([C@H]2[C@H](CO)N3CCCCN(C(=O)c4ccc(F)cc4)C[C@@H]23)cc1` is 41.2% (active); for `CCCNC(=O)N1C[C@@H](O)COC[C@H]2O[C@@H](CC(=O)NCCCN3CCOCC3)CC[C@@H]21` it is -1.62% (inactive).
The figure for `Cc1ccc(N2CC(C(=O)N3CCC4(CC3)CC(=O)c3ccccc3O4)CC2=O)cc1C` (centres undefined) is -6.93% (inactive).
The figure for `C[C@@H]1CN([C@@H](C)CO)C(=O)c2cccc(NS(=O)(=O)c3ccc(Cl)cc3)c2O[C@@H]1CN(C)Cc1ccccc1` is 10.9% (inactive); for `COc1ccc(CNC(=O)C2CC(c3ccc(C(F)(F)F)cc3)=NO2)cc1` (centres undefined) it is 87.8% (active).
Take `CCC1(CC)NC(=O)N(Cc2nc3ccccc3s2)C1=O`: the CPE inhibition was -2.84% (inactive).
The figure for `C[C@@H](NC(=O)C[C@@H]1C=C[C@@H](NC(=O)CN2CCOCC2)[C@H](CO)O1)c1ccccc1` is -6.9% (inactive); for `CS(=O)(=O)N1[C@@H](C#N)[C@H](c2ccc(C#CC3CCCCC3)cc2)[C@@H]1CO` it is -6.42% (inactive); for `COc1ccccc1NC(=O)N[C@H]1C=C[C@@H](CC(=O)N[C@@H](C)c2ccccc2)O[C@@H]1CO` it is 20.2% (active).
The figure for `CC(=O)N1C[C@@H]2[C@H](c3ccccc31)[C@H](CO)N2Cc1ccc(Cl)cc1` is 16.8% (inactive); for `C[C@@H]1CN([C@@H](C)CO)C(=O)c2cc(NC(=O)Nc3ccc4c(c3)OCO4)ccc2O[C@@H](C)CCCCO[C@@H]1CN(C)C(=O)Nc1ccc2c(c1)OCO2` it is 0.286% (inactive).
The figure for `COCC(=O)Nc1ccc2c(c1)[C@@H]1C[C@@H](CC(=O)N3CCN(C)CC3)O[C@H](CO)[C@@H]1O2` is 2.6% (inactive).
In the case of `Cc1cccc(-c2ccc([C@@H]3[C@@H](CO)N4CCCCN(S(=O)(=O)c5cccs5)C[C@H]34)cc2)c1`, the CPE inhibition is 32.7% (active).
The figure for `Cc1ccc(S(=O)(=O)N(CCc2ccccc2)c2ccc3c(c2)C2CC3CCN2C(=O)OCc2ccccc2)cc1` (centres undefined) is -3.72% (inactive).
On to `COc1ccc(CN(C)C[C@@H]2Oc3ccc(NC(=O)Nc4cccc5ccccc45)cc3C(=O)N([C@H](C)CO)C[C@H]2C)cc1`, for which the CPE inhibition is 1.24% (inactive).
The figure for `C[C@@H]1CN([C@H](C)CO)C(=O)c2cc(C#CCN(C)C)cnc2O[C@@H]1CN(C)C(=O)Cc1cccnc1` is 6.92% (inactive).
The figure for `CCC(=O)Nc1ccc2c(c1)OC[C@H](C)N(C(=O)c1ccccc1F)C[C@@H](C)[C@H](OC)CN(C)C2=O` is -6.62% (inactive).
`C[C@H](CO)N1C[C@H](C)[C@@H](CN(C)C(=O)c2ccncc2)Oc2ncc(-c3ccncc3)cc2C1=O`: the CPE inhibition was 0.501% (inactive).
The figure for `C[C@@H]1CN([C@H](C)CO)C(=O)c2cc(C#Cc3ccccn3)cnc2O[C@H]1CN(C)CC1CCOCC1` is -1.46% (inactive); for `O=C(C[C@H]1CC[C@H]2[C@@H](COC[C@H](O)CN2CCC(F)(F)F)O1)N1CCC(Cc2ccccc2)CC1` it is 0.858% (inactive).
On to `CC(=O)N1CC2(C1)[C@H](c1ccccc1)[C@@H](CO)N2C(=O)Cc1ccccc1`, for which the CPE inhibition is 4.56% (inactive).
Consider `CNC[C@@H]1Oc2cc(C#CC3(O)CCCC3)ccc2S(=O)(=O)N([C@@H](C)CO)C[C@H]1C`, for which the CPE inhibition is 12.4% (inactive).
The figure for `Cc1ccc(-c2ccc([C@H]3[C@H](CO)N4CCCCN(Cc5cncnc5)C[C@@H]34)cc2)cc1` is -2.12% (inactive); for `CNC[C@@H]1Oc2cc(C#CCC3CCCC3)ccc2S(=O)(=O)N([C@H](C)CO)C[C@H]1C` it is 18.9% (inactive); for `CCOC(=O)/C=C/c1ccc(C(F)(F)F)cc1S(=O)(=O)NC(C)(C)C` it is 23.6% (active).
With `CCCc1nc2ccccc2n1C(C)C(=O)NC(C)(C)C` (centres undefined), the CPE inhibition is 34.6% (active).
As for `O=C(Nc1ccccc1)N[C@@H]1CC[C@H](CCn2cc(C3(O)CCCC3)nn2)O[C@@H]1CO`, the CPE inhibition was -11.6% (inactive).
The figure for `CCOC(=O)C1=CC[C@@H](c2ccccc2)N(S(=O)(=O)c2ccc(C)cc2)[C@H]1c1cccc(OC)c1` is -3.53% (inactive).
For the compound `OC(CCl)CCl`, the CPE inhibition is 32.4% (active).
In the case of `C[C@H](CO)N1C[C@H](C)[C@H](CN(C)C(=O)Nc2cccc(Cl)c2Cl)OCc2ccccc2-c2ccccc2C1=O`, the CPE inhibition was -3.92% (inactive).
As for `O=C(C[C@@H]1C[C@@H]2c3cc(NC(=O)NC4CCCC4)ccc3O[C@@H]2[C@H](CO)O1)NCC(F)(F)F`, the CPE inhibition was 7.08% (inactive).
On to `COc1ccc2c3c(n(C)c2c1)[C@@H](CO)N(C(C)=O)CC31CCN(Cc2nccs2)CC1`, for which the CPE inhibition is -1.04% (inactive).
Regarding `O=C(c1cnccn1)N1CC2(C1)[C@H](c1ccccc1)[C@H](CO)N2C(=O)c1ccccc1`, the CPE inhibition was -6.13% (inactive).
The figure for `O=C(c1ccccn1)N1CC2(C1)[C@@H](c1ccccc1)[C@@H](CO)N2C(=O)C1CCCCC1` is 4.48% (inactive).
Regarding `CC(C)C[C@H](NC(=O)CC1CCCC1)C(=O)N1CCC[C@H]1C(=O)NCc1ccccc1`, the CPE inhibition is -0.111% (inactive).
In the case of `Cc1cccc(S(=O)(=O)N2C[C@@H](O)COC[C@H]3O[C@H](CC(=O)N4CCN(C)CC4)CC[C@@H]32)c1`, the CPE inhibition is 0.654% (inactive).
On to `CN1C(=O)c2cc(NC(=O)Cc3ccccc3)ccc2OC[C@H]2O[C@H](CC(=O)NCc3ccc(Cl)cc3)CC[C@H]21`, for which the CPE inhibition is -3.46% (inactive).
The figure for `O=C1CC2(CCN(C(=O)COc3ccc(F)cc3)CC2)Oc2ccccc21` is 29.9% (active).
The figure for `COC(=O)CN1C(=O)[C@H]2[C@@H](C3CC3)N3C(=O)CN(Cc4ccc(-c5ccccc5)cc4)C(=O)[C@@]3(Cc3ccccc3)[C@H]2C1=O` is 3.26% (inactive); for `C=CCN=C1NC(c2cccc(C(F)(F)F)c2)C(C(=O)OC)=C(C)N1C` (centres undefined) it is 2.58% (inactive); for `C[C@H]1CN([C@@H](C)CO)C(=O)c2cccc(NC(=O)c3ccncc3)c2O[C@@H]1CN(C)C` it is -3.46% (inactive).
Regarding `COc1ccc(CNC(=O)COC(=O)CCS(=O)(=O)c2ccc(C)cc2)cc1OC`, the CPE inhibition was -2.46% (inactive).
The figure for `COCCn1c(SCC(=O)Nc2ccccc2F)nc2c(c1=O)SCC2` is 69.8% (active); for `C[C@@H]1CN([C@@H](C)CO)C(=O)c2cccc(NC(=O)c3ccc(-c4nccs4)cc3)c2O[C@@H]1CN(C)S(=O)(=O)c1ccccc1` it is -5.21% (inactive); for `COC(=O)[C@]12C[C@H](CC(=O)N3CCN(C(=O)C4CC4)CC3)C(=O)N(Cc3ccc4c(c3)OCO4)C1=C[C@H](C(C)(C)C)O[C@@H]2C` it is 0.269% (inactive).
The figure for `C[C@@H]1CCCCO[C@H](CN(C)C(=O)NC2CCCCC2)[C@H](C)CN([C@@H](C)CO)C(=O)c2cc(NC(=O)C3CCCCC3)ccc2O1` is -2.82% (inactive).

The values above are taken from PubChem BioAssay AID651640 (Broad Institute, 2012).
